Drawing on ChEMBL document CHEMBL4513216, “Probing the Open Global Health Chemical Diversity Library for Multistage-Active Starting Points for Next-Generation Antimalarials” (ACS Infect Dis, 2020), this text covers INHIBITION for 68 compounds.

In this assay the test system is Plasmodium berghei. Kind of assay: Screen against P. berghei liver stage (PbLuc), transformed with Luciferase, at 2uM. It counts as functional, HepG2. Particulars: tested at 2 uM.

Molecules are shown by their SMILES. Values joined by “and” are separate entries in the source; they are usually repeats but may differ in a detail not shown here. Identical values can stand only once. The whole screen tested about 68,000 compounds, of which about 2,700 (4%) showed an effect of 50% or more. The sample holds strong results, similar compounds and a random draw of the others, so the mix is not that of the screen.

For the compound `CO[C@@H]1CO[C@@]2(CCCN(C(=O)C3CC=CC3)C2)C1`, the INHIBITION was found to be -29.49%.

Consider `CC(C)c1noc(C(C)N2CCN(Cc3cccs3)CC2)n1` (stereo not drawn), for which the INHIBITION was 41.76%.

Turning to `O=C(c1ccc(-n2cccn2)nc1)N1CCCC(n2cccn2)C1` (stereo not drawn), the INHIBITION is -9.61%.

For the compound `CC(C)(CO)NCc1nn(Cc2ccccc2)nc1-c1ccccc1`, the INHIBITION came out at -34.52%.

On to `CCN1CCc2[nH]cnc2C12CCN(c1ccc(Cl)c(C(=O)O)n1)CC2`, for which the INHIBITION came to -3.87%.

Turning to `CC(=O)N1CC2(CCN(C(=O)c3ccc4c(c3)OCCO4)CC2)C1`, the INHIBITION turned out to be 65.54%.

Turning to `CN(C)CC(=O)N1Cc2ncn(C)c2C(COCC2CCOCC2)C1` (stereo not drawn), the INHIBITION came out at 6.8%.

Regarding `Cc1cccc(N(CC(=O)c2ccccc2)C2=NCCCCC2)c1`, the INHIBITION is -17.7%.

`CN(C)C(=O)CN1CCC2(COCc3cnc(-c4cccnc4)nc32)C1` (stereo not drawn): the INHIBITION was -55.8%.

On to `CCN(CC1CCCN(CCc2cccc(OC)c2)C1)C(=O)CN(C)C` (stereo not drawn), for which the INHIBITION is listed as -85.72%.

On to `COCCN(CCN(C)C)C(=O)NC1CCc2ccccc2C1` (stereo not drawn), for which the INHIBITION was 62.39%.

`Cc1ccc(C(O)CNC(=O)NCc2c(C)cc(C)[nH]c2=O)cc1` (stereo not drawn): the INHIBITION is listed as -11.2%.

With `Cn1cc(-c2nc(CN3CCN(CCO)CC3)cs2)cn1`, the INHIBITION came to 53.03%.

For `CN1CC(=O)N(c2cnn(C)c2)CC12CCN(C(=O)c1ccsc1)C2` (stereo not drawn), the INHIBITION is -6.94%.

Turning to `COc1ncc(-c2ccc(O)cc2)c(OC)n1`, the INHIBITION is 24.44%.

For the compound `CCn1nc(C)cc1C(=O)N1CC[C@H](OC)[C@H]2CN(CC3CC3)C[C@H]21`, the INHIBITION is listed as 24.51%.

On to `O=C1CN(C(=O)c2cc(-c3ccco3)nc3c(Cl)cccc23)CCN1`, for which the INHIBITION is listed as 38.83%.

Take `CCn1ccnc1CN1CCCN(C(=O)c2cc(C)nn2CC)CC1`: the INHIBITION worked out at 11.09%.

Take `CN(C)C(=O)n1c(C(=O)NC(C)(C)CO)cc2c1c1ccccc1n2C`: the INHIBITION is reported as 50.35%.

For the compound `C[C@H]1C[C@H]2CN(S(=O)(=O)c3ccc(F)cc3)CC[C@H]2O1`, the INHIBITION is reported as 47.42%.

For `CCc1c(C)nn2c(O)cc(C3CCN(C(=O)c4ccccn4)C3)nc12` (stereo not drawn), where the note is “2 µM”, the INHIBITION is -16.2% and -18.64%.

Take `CCN(CC(F)(F)F)C(=O)C1CCCN(Cc2nc(C)c(C)o2)C1` (stereo not drawn): the INHIBITION is 35.46%.

Regarding `Cc1nc(C2CCCN2CCCc2nc3ccccc3o2)no1` (stereo not drawn), the INHIBITION is reported as 17.19%.

As for `CC(C(=O)N1CCN(C(=O)c2ccc(F)cc2)CC1)n1ccnc1` (stereo not drawn), the INHIBITION is given as 54.41%.

As for `CN(C)S(=O)(=O)N1C[C@H]2CC[C@@H](C1)N(Cc1ccc(F)c(F)c1)C2`, the INHIBITION was found to be 53.12%.

With `CC(NC(=O)CCn1cccn1)c1cn(-c2ccccc2)nn1` (stereo not drawn), the INHIBITION was 2.26%.

For the compound `Cc1csc(CNc2cnn(CC(C)C)c2)n1`, the INHIBITION came to 3.58%.

`CC(C)N1CCC(CC(=O)N(C)C(C)c2cncs2)CC1` (stereo not drawn): the INHIBITION stood at 17.73%.

As to `Cc1nc(CN2CCC(C(=O)O)(n3ccc(C(C)C)n3)CC2)co1`, the INHIBITION is reported as 53.55%.

For `O=C(NCC1CCCO1)c1cc(-c2ccncc2)c2cnccc2n1` (stereo not drawn), the INHIBITION is reported as 26.69%.

In the case of `Cc1cc(C)n(C2CCCN(C(=O)c3cccc4[nH]ncc34)C2)n1` (stereo not drawn), the INHIBITION is recorded as -15.33%.

Take `Cc1nc(C(=O)N2CCOC(Cc3ccccc3)C2)co1` (stereo not drawn): the INHIBITION worked out at 5.76%.

Consider `CC(NCC1CCN(CCO)CC1)c1cccc(Cl)c1` (stereo not drawn), for which the INHIBITION turned out to be 34.46%.

Take `COCC(=O)N1CC2(CCN(c3ccccc3)C2)C1`: the INHIBITION is -31.82%.

For the compound `CCS(=O)(=O)c1ccc(N2CCC(NC(=O)NC(C)CO)CC2)cc1` (stereo not drawn), the INHIBITION is given as 7.85%.

As to `CCNC(=O)NC(=O)CN1CCOC(c2cccc(Br)c2)C1` (stereo not drawn), the INHIBITION worked out at 16.72%.

Regarding `CCc1nc(CN2CCCC(Cn3nc(C)nc3C)C2)no1` (stereo not drawn), the INHIBITION amounted to 70.27%.

Consider `CCn1cnnc1CNC(=O)N1CCN(c2ccccc2O)CC1`, for which the INHIBITION is listed as -3.06%.

For the compound `Cc1cc(NC2CCc3ncnn3C2)n2nc(C(F)(F)F)nc2n1` (stereo not drawn), the INHIBITION is given as -30.02%.

For the compound `COc1cc(Cl)ccc1CNC(=O)N1CCC(n2cncn2)CC1`, the INHIBITION stood at 70.27%.

For the compound `O=C(O)c1ccc(S(=O)(=O)Nc2c(F)cccc2-n2cccn2)cc1`, the INHIBITION was -21.15%.

`CCCNC(=O)c1cc(C2CCCN(Cc3ccccn3)C2)no1` (stereo not drawn): the INHIBITION amounted to 72.41%.

In the case of `Cc1ccccc1OCC(O)CN1CCC(Cn2cccn2)CC1` (stereo not drawn), the INHIBITION is 33.22%.

`O=S(=O)(NC1CCC12CCN(CC1CC1)CC2)c1ccccc1` (stereo not drawn): the INHIBITION was -3.36%.

On to `CCOC(=O)N1CCN(c2nc(NC3CC3)c3ccccc3n2)CC1`, for which the INHIBITION was determined as 27.85%.

`CCOc1ccccc1NC(=O)N(CCO)Cc1ccsc1`: the INHIBITION is given as 38.66%.

With `Cc1nn(C)cc1Cn1c(=O)ccc2ccccc21`, the INHIBITION is given as 51.36%.

`CC(C)NC(=O)c1ccc2c(c1)C(c1nc[nH]n1)CN2S(C)(=O)=O` (stereo not drawn): the INHIBITION turned out to be -18.52%.

Take `Cn1cc(CNC2CCc3ncnn3C2)c(-c2cccnc2)n1` (stereo not drawn): the INHIBITION is given as 13.53%.

Turning to `COc1cc(CNC(=O)Nc2nnc(C3CC3)s2)ccc1O`, the INHIBITION was 53.61%.

Regarding `COc1ccccc1CC(=O)N1CCCC1Cn1nc(C)cc1C` (stereo not drawn), the INHIBITION is listed as -43.79%.

In the case of `Cn1ccnc1SCCNC(=O)CC1CCc2ccccc21` (stereo not drawn), the INHIBITION is 1.88%.

In the case of `CS(=O)(=O)N1CCN(c2cc(-n3cccc3)ncn2)CC1`, the INHIBITION is given as 19.08%.

`Cc1nnc2n1CCN(Cc1nc(-c3ccoc3)no1)C2`: the INHIBITION is -25.13%.

Turning to `CC(C)COC[C@@H]1CC[C@H]2[C@H](CCN2C(=O)c2ccncc2F)O1`, the INHIBITION worked out at 31.08%.

`CC(C#N)CN(C)Cc1cc(Cl)cc2cccnc12` (stereo not drawn): the INHIBITION came out at 28.91%.

`CC1CN(C(=O)c2cnn(-c3ccccn3)c2C(C)C)CC(C)(C)O1` (stereo not drawn): the INHIBITION is reported as -4.15%.

Regarding `CC(Cn1cccn1)NCc1nc(-c2ccc3c(c2)OCO3)no1` (stereo not drawn), the INHIBITION was -35.26%.

As to `Cc1cc(C)n(CC2CN(CC(=O)N3CCC3)CCO2)n1` (stereo not drawn), the INHIBITION was -9.17%.

As to `CN(C)C(=O)c1ccc2ccc(N3CCN(CC4CC4)CC3)n2c1`, the INHIBITION is listed as 19.96%.

For `CC(CNC(=O)c1c[nH]nn1)Oc1ccccc1Br` (stereo not drawn), the INHIBITION is 67.83%.

Take `Cc1nnc(C(C)NCC2(c3ccc(F)cc3)CCCCC2)o1` (stereo not drawn): the INHIBITION is -55.34%.

With `Cc1n[nH]cc1CNC1CCN(c2ccc(F)cc2)CC1`, the INHIBITION was -13.72%.

For the compound `O=C(Nc1cccnc1)c1ccc(-n2cncn2)nn1`, the INHIBITION is listed as -7.69%.

In the case of `COc1ncccc1CNC1CCc2c(ccc(=O)n2CC2CC2)C1` (stereo not drawn), the INHIBITION amounted to 24.04%.

As to `CCOc1ncnc2c1CCN(C(=O)CN(C)C)CC2`, the INHIBITION is given as 19.49%.

Regarding `Cc1nnc(N2CCCC3(CN(Cc4cnn(C)c4)CCO3)C2)o1` (stereo not drawn), the INHIBITION is reported as 16.39%.

On to `OC(CN1CCOCC1)c1ccc(Br)cc1` (stereo not drawn), for which the INHIBITION was found to be 36.23%.
